Screens: PubChem BioAssay, The Scripps Research Institute Molecular Screening Center
An excerpt weighted towards active compounds, which were near 4.1% of everything screened.
DAX1 inh-1 – inhibitors of human orphan nuclear receptor DAX1 (NR0B1); P51843; HEK293 Gal4-DAX1 luciferase reporter, luminescence; inhibition, % at 6.75 µM; 0.99% of 340,000 active; AID 504766;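 active = inhibition above the mean over all tested compounds plus 3 SD, cut at about 4.2% in these data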;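 also: inhibition shows as a rise in luminescence from relieved DAX1 repression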
Target sequence (P51843 207-470 limits assumed): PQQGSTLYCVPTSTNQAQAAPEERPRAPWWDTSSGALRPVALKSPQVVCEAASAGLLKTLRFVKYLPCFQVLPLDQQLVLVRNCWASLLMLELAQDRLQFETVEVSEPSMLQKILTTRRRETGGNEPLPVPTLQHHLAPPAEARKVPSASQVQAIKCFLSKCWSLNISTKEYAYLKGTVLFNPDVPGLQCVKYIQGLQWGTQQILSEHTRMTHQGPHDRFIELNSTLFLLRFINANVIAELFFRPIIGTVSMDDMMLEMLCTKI
hgDAF-12 ag – agonists of H. glycines DAF-12 nuclear receptor | HEK293 GAL4-hgDAF12 UAS-luciferase reporter, agonist luminescence; normalized to butyrate control | activation, % at 6.8 µM | 1.8% of 370,000 active;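 active = activation above a cutoff set at the mean of all screened compounds plus 3 SD, cut at about 10% in these data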
hcDAF12 agonist – activators of H. contortus DAF-12 nuclear receptor. HEK293 hcDAF-12 lit1-tk-luc reporter, luminescence; 0% DMSO, 100% Δ7-dafachronic acid. activation, % at 6.8 µM. 1.4% of 370,000 active. AID 652067;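 active = activation above the mean of all tested compounds plus 3 SD, cut at about 5.5% in these data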
ssDAF12 agonist – activators of S. stercoralis DAF-12 nuclear receptor | HEK293 ssDAF-12/GRIP1 lit1-tk-luc reporter, luminescence; % of 3 µM dafachronic acid response | activation, % at 6.8 µM | 1% of 370,000 active | AID 652126;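 active = activation above the mean over all tested compounds plus 3 SD, cut at about 0.9% in these data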
DAX1 inh-2 – blocks DAX1 repression of SF-1 activated StAR promoter; inhibition, % at 6.8 µM; 1.1% of 370,000 active; AID 652010; HEK293T StAR-luciferase reporter, SF-1/DAX-1 repression relief;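 active = inhibition above the mean over all tested compounds plus 3 SD, cut at about 3.6% in these data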;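 also: higher inhibition means more luminescence from relief of DAX-1 repression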
Hits are given with their value; – = inactive; · = no result given.

SMILES | DAX1 inh-1 | hgDAF-12 ag | hcDAF12 agonist | ssDAF12 agonist | DAX1 inh-2
CCNC(=O)O[C@@H]1C=C[C@@H](C#Cc2ccc(C(C)(C)C)cc2)O[C@@H]1COC(C)=O | · | – | – | – | –
Cc1ccc(SC(=O)c2c([N+](=O)[O-])c(C)nn2C)cc1 | 4.5 | – | – | – | –
Cc1ccc(S(=O)(=O)N2C(N)=C(C(=O)NCc3ccc(Br)cc3)C(c3ccc(Cl)cc3)C2C(=O)c2ccccc2)cc1 (centres undefined) | · | – | – | – | ·
COC(=O)[C@H](CC(C)C)N(Cc1cn(CC2CCCCC2)nn1)S(=O)(=O)c1ccccc1Br | · | – | – | – | –
O=C(Nc1nc2ccccc2s1)c1ccc2sc([C@H]3C[C@H](O)[C@@H](CO)O3)nc2c1 | · | 11 | – | – | –
C[C@H]1[C@H](N(Cc2ccccc2)Cc2ccccc2)CC[C@@]23CCCN2C(=O)CCC[C@@H]13 | · | – | – | – | ·
CCCCN(CCCC)CCNC(=O)c1cn(CC)c2ccc(S(=O)(=O)N3CCCC3)cc2c1=O | – | – | – | – | 4.5
COCC1CN(CCc2ccc(F)cc2)S(=O)(=O)c2c(F)cccc2O1 (centres undefined) | · | – | – | – | –
COc1ccc(N2C(=O)c3n[nH]c(C)c3C2c2ccc(F)cc2)cc1 (centres undefined) | · | – | – | – | –
O=C(CSc1nnc(-c2cnccn2)n1-c1ccccc1)c1ccc(F)cc1 | · | – | – | – | –
c1ccc(CSc2nnc(-c3cccnc3)o2)cc1 | – | – | – | – | –
COC(=O)C[C@H]1CC[C@@H]2[C@H](COc3ccc(NS(C)(=O)=O)cc3C(=O)N2C)O1 | · | – | – | – | –
CCOC(=O)CNC(=O)N(C)[C@H]1C[C@H]2c3[nH]c4c(-c5ccccc5)cccc4c3CCN2C(=O)[C@H]1[C@H](C)O | · | – | – | – | –
CCOC(=O)c1sc(NC(C)=O)cc1C | – | – | – | – | –
Cc1cc(NC(=O)C(=O)NCc2cccc(Cl)c2)no1 | 5.5 | – | – | – | –
CC1(C)Cc2nc3sc(C(=O)NCCCO)c(N)c3cc2CS1 | 5.0 | – | – | – | –
N/C(=N\OC(=O)c1ccc2ccccc2c1)c1ccc(Br)cc1 | – | – | – | – | –
COc1ccc(/C=N/N=C2/SCC(=O)N2Cc2ccccc2)cc1 | 5.8 | 13 | – | – | –
O=C1c2ccccc2NC(c2cccc(Cl)c2)N1N=C1CCCCCC1 (centres undefined) | 4.9 | – | – | – | –
CCOc1cc(CCNC(=O)c2cc(-c3ccccc3)c(N3CCOCC3)s2)ccc1OC | · | – | – | – | –
Cc1cccc(NC(=O)N2CCC(N(C)CCC(C)C)CC2)c1 | · | – | – | – | –
Cc1ccc(CSc2ncn(-c3ccccc3)n2)cc1 | 4.2 | – | – | – | –
Cc1cc2oc(C(=O)NCC(c3ccco3)N3CCCC3)c(C)c2cc1C (centres undefined) | – | – | – | 3.6 | –
COC(=O)[C@]12C[C@H](CC(=O)N3CCSCC3)C(=O)N(CCC3=CCCCC3)C1=C[C@H](C(C)C)O[C@@H]2C1CC1 | · | – | – | – | –
CS(=O)(=O)NN1C(=O)c2ccccc2NC1c1ccccc1O (centres undefined) | – | – | – | – | –
SMILES | DAX1 inh-1 | hgDAF-12 ag | hcDAF12 agonist | ssDAF12 agonist | DAX1 inh-2
COc1ccc(C(=O)NCCS(=O)(=O)N2CCCC2)cc1 | – | – | 6.1 | – | –
Nc1nc2ccccc2n1C(=O)c1ccccc1 | – | 12 | 5.6 | – | –
CCOC(=O)[C@@H]1c2[nH]c3ccccc3c2C[C@@]2(C(=O)OC)C=CCN12 | · | – | – | 1.5 | –
Cc1ccc(-n2c(SCc3c(Cl)cccc3Cl)nnc2-c2ccco2)cc1 | · | – | – | – | –
CC(=O)C1=C(O)C(=O)N(CCc2c[nH]c3ccccc23)C1c1cccc(O)c1 (centres undefined) | – | – | 5.7 | – | –
O=C(NCc1ccccn1)c1ccc(NC(=O)c2ccco2)cc1 | – | – | – | 1.3 | –
C[C@H](CO)N1C[C@H](C)[C@@H](CN(C)C(=O)Nc2ccccc2F)Oc2ncc(Br)cc2C1=O | – | – | – | – | –
O=C(NCc1ccccc1)OC1CCC12CCC(c1ccccc1)CC2 (centres undefined) | · | – | – | – | ·
Clc1nn2cnnc2c2ccccc12 | 6.2 | – | – | – | –
CN1C(C(=O)Nc2cccc(O)c2)=CC(c2ccco2)=NS1(=O)=O | 7.6 | – | – | – | –
CCCC[C@@H]1C(=O)N2N=Cc3cc(C)c(C)cc3[C@H]2N2N=Cc3cc(C)c(C)cc3[C@@H]12 | · | – | – | – | –
CCOC(=O)C1(Cc2ccccc2)CCN(Cc2ccnc3ccccc23)CC1 | · | – | – | – | –
CC(C)Oc1ccc2c(=O)c(-c3ccccc3)coc2c1 | – | 14 | – | – | 8.3
COc1ccccc1NC(=O)CC1SC(=N)N(c2ccccc2)C1=O (centres undefined) | – | – | – | – | –
COc1ccc(NC(=O)Nc2ccccn2)cc1OC | – | – | – | 1.5 | –
CC1=C(C(=O)O)CC(S(=O)(=O)O)C1(C)C (centres undefined) | – | – | – | – | 3.7
CS(=O)(=O)c1ccc2nc(NC(=O)Nc3ccc(Cl)c(Cl)c3)sc2c1 | – | – | – | 1.9 | –
Cc1cc2c(s1)c1cnn(Cc3cc(F)c(F)cc3F)c(=O)c1n2C | · | – | – | – | ·
CCOC(=O)C1=C(C)C(c2ccc(OC)cc2OC)NC(=O)N1 (centres undefined) | – | – | – | – | –
Cc1ccc(OCC(=O)N/N=C\c2cn(Cc3ccccc3)c3ccccc23)cc1C | – | – | – | 1.0 | –
CCCCNS(=O)(=O)CC1NCc2cc(F)ccc21 (centres undefined) | · | – | – | – | –
COc1cc2c(c(OC)c1OC)-c1ccc(N(C)CC(OC)OC)c(=O)cc1[C@@H](NC(C)=O)CC2 | – | – | – | – | –
O=C(/C=C/c1ccc([N+](=O)[O-])cc1)NCc1ccccn1 | – | – | – | – | –
OC(CNCc1ccccc1)c1ccccc1 (centres undefined) | 4.5 | – | – | – | –
CC(C)(C)NC(=O)C(c1cc2ccccc2o1)n1c(=O)c(-c2cc3ccccc3[nH]2)nc2ccccc21 (centres undefined) | · | – | – | – | –
SMILES | DAX1 inh-1 | hgDAF-12 ag | hcDAF12 agonist | ssDAF12 agonist | DAX1 inh-2
Cc1nn(C)cc1/C=C/C(=O)c1cccs1 | 5.2 | 12 | – | – | –
CCC1COC(c2cccn2Cc2ccccc2Cl)=N1 (centres undefined) | 5.9 | – | – | – | –
COC(=O)[C@]12CCCCC=C1N(Cc1ccc(OC)cc1)C(=O)[C@@H]2CC(=O)N1CCN(C(=O)C2CC2)CC1 | · | – | – | – | –
O=S(=O)(/N=C(/Nc1nc2ccccc2s1)c1ccccc1)c1ccc(F)cc1 | 6.4 | 11 | – | 0.9 | 4.4
CC(=O)c1ccc(NC(=S)N2CCN(CCO)CC2)cc1 | 4.8 | – | – | – | –
COC(=O)c1c(NC(=O)CN2CCN(c3ccccc3Cl)CC2)sc(C)c1C | – | – | – | 1.1 | –
Cc1nc(-c2ccc(NC(=O)CC(C)C)cc2)cs1 | – | 13 | – | – | –
NC(=O)c1ccsc1NC(=O)COC(=O)c1ccc(Cl)nc1 | – | – | – | – | –
